{"source": "PubChem BioAssay (NCI)", "note": "Compounds without any hit were thinned out: in the full panel of roughly 83,000, 20% have a hit.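 Treatment: one concentration, 48 hours, 96-well format. Scoring: percent growth, with anything below 10 considered active.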 Calls of active or inactive are those of the source.", "data": [{"tested_on": "PC-3 prostate", "assay": "NCI-60 one-dose screen, 48 h (100 = growth as untreated, 0 = no growth, -100 = all killed)", "conditions": "10 µM", "protocol": "Growth inhibition of the PC-3 human tumor cell line is measured as a screen for anti-cancer activity. Cells are grown in 96 well plates and exposed to the test compound for 48 hours. Compounds are tested at a single concentration, which is 10^-5 M for most compounds. The reported endpoint is percent growth (GI% or GIPRCNT), where numbers from 0 - 100% represent growth inhibition, and numbers from -100% - 0 represent cell death. For example, a value of 40 represents 60% growth inhibition. A value of 0 means no net growth occurred over the course of the experiment. A value of -40 indicates 40% of cells at the beginning of the experiment died by the end of the experiment. A value of -100 means all cells are dead at the end of the experiment.\nNCI-60 Human Tumor Cell Lines Screen was performed using the standard one-dose NCI protocol, which is described in more detail at https://dtp.cancer.gov/discovery_development/nci-60/default.htm.\nCompounds with GIPRCNT values below 10 were considered active. Activity score was based on GIPRCNT using the following formula: […]\nScore is 0 for GIPRCNT values of 100 or above, 50 for GIPRCNT values of 0, and 100 for GIPRCNT values of -100.", "values": [{"smiles": "O=[N+]([O-])c1ccc(Sc2ccncn2)c([N+](=O)[O-])c1", "growth": "71.9% (inactive)"}, {"smiles": "CCc1nn(Cc2ccccc2)c2nc(C)c(CCc3ccccc3)c(Cl)c12", "growth": "76% (inactive)"}, {"smiles": "CC(=O)OC(C(=O)O)c1ccccc1", "note": "(stereo not given)", "growth": "91% (inactive)"}, {"smiles": "CC(C)COC(=O)COC(=O)OCCOCCOC(=O)OCC(=O)OCC(C)C", "growth": "94.8% (inactive)"}, {"smiles": "Cc1cccc([N+](=O)[O-])c1Cl", "growth": "102% (inactive)"}, {"smiles": "NC(=S)CN1CCOCC1", "growth": "91.9% (inactive)"}, {"smiles": "CCCCCCCCCCC1CO1", "note": "(stereo not given)", "growth": "102% (inactive)"}, {"smiles": "CC(C)(N)COS(=O)(=O)O", "growth": "95.9% (inactive)"}, {"smiles": "c1ccc(CN2COc3c(ccc4c3OCN(Cc3ccccc3)C4)C2)cc1", "growth": "36.5% (inactive)"}, {"smiles": "COc1cc2c3c(n(C)c(=O)c2cc1OC)-c1cc2c(cc1C3=O)OCO2", "growth": "46.8% (inactive)"}, {"smiles": "C[C@]12CC[C@@H]3c4ccc(OCC(=O)O)cc4CC[C@H]3[C@@H]1CCC2=O", "growth": "95.7% (inactive)"}, {"smiles": "Cc1ccc(C)n1-c1ccsc1C(=O)NNC(=O)C(Cl)Cl", "growth": "88.5% (inactive)"}, {"smiles": "COCCOC(=O)c1ccc(C(C)C)cc1", "growth": "82.9% (inactive)"}, {"smiles": "CC1(C(=O)O)NC(C(=O)O)Cc2c1[nH]c1ccccc21", "note": "(stereo not given)", "growth": "87.4% (inactive)"}, {"smiles": "OCC1OC(OC2C(O)C(CO)OC2(CO)OC2OC(CO)C(O)C(O)C2O)C(O)C(O)C1O", "note": "(stereo not given)", "growth": "98.5% (inactive)"}, {"smiles": "N#CC(=Nc1cccc(F)c1)C1=C(O)c2ccccc2C1=O", "growth": "83% (inactive)"}, {"smiles": "C=CCOC(=O)C(=O)OCC=C", "growth": "97% (inactive)"}, {"smiles": "O=[N+]([O-])c1ccccc1N=Nc1ccc(O)cc1O", "growth": "97.2% (inactive)"}, {"smiles": "COc1nc(N)nc2c1ncn2C1OC(CO)CC1O", "note": "(stereo not given)", "growth": "99.2% (inactive)"}, {"smiles": "O=C(Cc1ccccc1)Cc1ccccc1", "growth": "103% (inactive)"}, {"smiles": "COc1ccc(C(O)c2ccccc2)cc1", "note": "(stereo not given)", "growth": "94.7% (inactive)"}, {"smiles": "CC1(C(N)=O)CCC(C(=O)O)C1(C)C", "note": "(stereo not given)", "growth": "98.1% (inactive)"}, {"smiles": "O=C(O)c1cccc([N+](=O)[O-])c1O", "growth": "107% (inactive)"}, {"smiles": "Cc1cc(N2CCC(N3CCCC3)CC2)nc(/N=C(\\N)Nc2ccc(Cl)c(Cl)c2)n1", "growth": "82.6% (inactive)"}, {"smiles": "O=C1Cc2ccccc2C(=O)O1", "growth": "85.1% (inactive)"}, {"smiles": "CCOC(=O)c1cc(/C=C/c2ccc(Cl)cc2Cl)on1", "growth": "44% (inactive)"}, {"smiles": "O=[N+]([O-])c1cccc2nsnc12", "growth": "97.3% (inactive)"}, {"smiles": "O=S(=O)(O)c1ccc(O)c2ccccc12", "growth": "92% (inactive)"}, {"smiles": "COCCOCCCl", "growth": "84.5% (inactive)"}, {"smiles": "Brc1cnc2ccccc2c1", "growth": "97% (inactive)"}, {"smiles": "N#Cc1ccc(OC(=O)Nc2ccc(Cl)c(Cl)c2)cc1", "growth": "36.2% (inactive)"}, {"smiles": "S=C1CCCCCN1", "growth": "105% (inactive)"}, {"smiles": "O=C(O)c1ccccc1NCc1ccco1", "growth": "111% (inactive)"}, {"smiles": "CCCCNC(=O)C(=O)NCCCC", "growth": "105% (inactive)"}, {"smiles": "CCOC(=O)c1coc(C(=O)OCC)c1C(=O)OCC", "growth": "122% (inactive)"}, {"smiles": "OCCN(CCO)C(=S)S", "growth": "104% (inactive)"}, {"smiles": "O=[N+]([O-])c1ccc(/C=C/C=C/c2ccccc2)c(Cl)c1", "growth": "94.1% (inactive)"}, {"smiles": "CC(=O)CC(=O)N(C)C", "growth": "92.8% (inactive)"}, {"smiles": "CC(=O)c1sc2c(c1OC(=O)c1ccc(Cl)cc1Cl)c(=O)n(-c1ccccc1)c(=S)n2-c1ccccc1", "growth": "-29.7% (active)"}, {"smiles": "COc1cc([C@@H]2c3cc4c(cc3[C@H](O)[C@H]3COC(=O)[C@H]23)OCO4)cc(OC)c1OC", "growth": "23.3% (inactive)"}]}]}
